Laboratory results published in PubChem BioAssay AID1159580 (chemical genetic matrix, 2015).
Screen size: about 5,500 compounds; about 2,000 (36%) were called active. Roughly 18% stayed inconclusive and do not appear here. Cut-off read from the data, not from the text of the source: active = normalized growth mostly below about 0.91 (no sharp cut-off); inconclusive = no clear call, values can overlap the other calls; inactive = mostly above about 0.92. This is one part of the list.

Assay: chemical genetic growth profiling, strain panel (AID 1159580);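 note: tested at 20 µM; growth read once vehicle control cultures reached saturation at 30 °C; 1 = growth at the plate median or of vehicle wells; lower values mean less growth of the strain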
Settings: growth OD

Measured: normalized growth

CC1O[C@@H](Oc2c(-c3ccc(O)c(O)c3)oc3cc(O)cc(O)c3c2=O)[C@H](O)[C@H](O)[C@H]1O (some centres not stated)
inactive: S. cerevisiae deletion strains, locus YJR075W, strain HOC1, hits give low values 0.996 | S. cerevisiae deletion strains, locus YKL009W, strain mrt4, hits give low values 1.11 | S. cerevisiae deletion strains, locus YKL068W, hits give low values 0.972 | S. cerevisiae deletion strains, locus YKL085W, strain MDH1 (second series), hits give low values 1.03 | S. cerevisiae deletion strains, locus YKL085W, strain MDH1, hits give low values 1.03 | S. cerevisiae deletion strains, locus YKL160W, strain elf1, hits give low values 0.994 | S. cerevisiae deletion strains, locus YKL190W, strain CNB1, hits give low values 0.998 | S. cerevisiae deletion strains, locus YKR001C, strain vps1, hits give low values 0.989 | S. cerevisiae deletion strains, locus YKR026C, strain gcn3, hits give low values 0.983 | S. cerevisiae deletion strains, locus YKR091W, strain srl3, hits give low values 0.993 | S. cerevisiae deletion strains, locus YLL001W, strain dnm1, hits give low values 0.986 | S. cerevisiae deletion strains, locus YLL026W, hits give low values 0.996 | S. cerevisiae deletion strains, locus YLL041C, strain sdh2, hits give low values 0.997 | S. cerevisiae deletion strains, locus YLR027C, strain aat2, hits give low values 0.98 | S. cerevisiae deletion strains, locus YLR039C, strain RIC1, hits give low values 0.974 | S. cerevisiae deletion strains, locus YLR058C, strain SHM2, hits give low values 0.999 | S. cerevisiae deletion strains, locus YLR102C, strain apc9, hits give low values 0.984 | S. cerevisiae deletion strains, locus YLR113W, strain HOG1, hits give low values 0.958 | S. cerevisiae deletion strains, locus YLR221C, strain rsa3, hits give low values 0.989 | S. cerevisiae deletion strains, locus YLR258W, strain gsy2, hits give low values 1 | S. cerevisiae deletion strains, locus YLR262C, strain YPT6 (second series), hits give low values 1.01 | S. cerevisiae deletion strains, locus YLR262C, strain YPT6, hits give low values 0.992 | S. cerevisiae deletion strains, locus YLR268W, strain sec22, hits give low values 0.948 | S. cerevisiae deletion strains, locus YLR320W, strain mms22, hits give low values 0.991 | S. cerevisiae deletion strains, locus YLR330W, strain CHS5, hits give low values 0.99 | S. cerevisiae deletion strains, locus YLR342W, strain FKS1 (second series), hits give low values 1.04 | S. cerevisiae deletion strains, locus YLR342W, strain FKS1, hits give low values 0.984 | S. cerevisiae deletion strains, locus YLR357W, strain rsc2, hits give low values 0.969 | S. cerevisiae deletion strains, locus YLR370C, strain arc18, hits give low values 0.989 | S. cerevisiae deletion strains, locus YLR371W, strain rom2, hits give low values 0.992 | S. cerevisiae deletion strains, locus YLR384C, strain iki3, hits give low values 0.994 | S. cerevisiae deletion strains, locus YLR418C, strain cdc73, hits give low values 0.993 | S. cerevisiae deletion strains, locus YML016C, strain PPZ1, hits give low values 1 | S. cerevisiae deletion strains, locus YML032C, strain rad52, hits give low values 0.99 | S. cerevisiae deletion strains, locus YML120C, strain ndi1, hits give low values 1 | S. cerevisiae deletion strains, locus YML124C, strain tub3, hits give low values 0.985 | S. cerevisiae deletion strains, locus YMR058W, strain fet3, hits give low values 0.99 | S. cerevisiae deletion strains, locus YMR078C, strain ctf18, hits give low values 0.988 | S. cerevisiae deletion strains, locus YMR125W, strain sto1, hits give low values 0.981 | S. cerevisiae deletion strains, locus YMR129W, hits give low values 0.982 | S. cerevisiae deletion strains, locus YMR205C, strain PFK2, hits give low values 0.986 | S. cerevisiae deletion strains, locus YMR223W, strain ubp8, hits give low values 1.03 | S. cerevisiae deletion strains, locus YMR231W, strain pep5, hits give low values 0.974 | S. cerevisiae deletion strains, locus YMR263W, strain SAP30, hits give low values 0.992 | S. cerevisiae deletion strains, locus YMR307W, strain GAS1, hits give low values 1.1 | S. cerevisiae deletion strains, locus YNL067W, strain RPL9B, hits give low values 0.975 | S. cerevisiae deletion strains, locus YNL071W, strain lat1, hits give low values 0.992 | S. cerevisiae deletion strains, locus YNL128W, strain TEP1, hits give low values 0.986 | S. cerevisiae deletion strains, locus YNL153C, strain GIM3, hits give low values 0.991 | S. cerevisiae deletion strains, locus YNL183C, strain NPR1, hits give low values 0.919 | S. cerevisiae deletion strains, locus YNL209W, strain ssb2, hits give low values 0.984 | S. cerevisiae deletion strains, locus YNL233W, strain BNI4, hits give low values 0.985 | S. cerevisiae deletion strains, locus YNL248C, strain rpa49, hits give low values 0.989 | S. cerevisiae deletion strains, locus YNL250W, strain rad50, hits give low values 0.983 | S. cerevisiae deletion strains, locus YNL271C, strain bni1, hits give low values 0.984 | S. cerevisiae deletion strains, locus YNL298W, strain CLA4, hits give low values 0.991 | S. cerevisiae deletion strains, locus YNL307C, strain MCK1, hits give low values 0.997 | S. cerevisiae deletion strains, locus YNL322C, strain KRE1 (second series), hits give low values 0.988 | S. cerevisiae deletion strains, locus YNL322C, strain KRE1, hits give low values 0.984 | S. cerevisiae deletion strains, locus YNR049C, strain mso1, hits give low values 0.986 | S. cerevisiae deletion strains, locus YNR052C, strain pop2, hits give low values 0.98 | S. cerevisiae deletion strains, locus YOL006C, strain TOP1, hits give low values 0.955 | S. cerevisiae deletion strains, locus YOL012C, strain htz1 0.762 | S. cerevisiae deletion strains, locus YOL147C, strain pex11, hits give low values 0.997 | S. cerevisiae deletion strains, locus YOR001W, strain rrp6, hits give low values 0.992 | S. cerevisiae deletion strains, locus YOR061W, strain CKA2, hits give low values 1 | S. cerevisiae deletion strains, locus YOR069W, strain VPS5, hits give low values 1 | S. cerevisiae deletion strains, locus YOR070C, strain gyp1, hits give low values 0.986 | S. cerevisiae deletion strains, locus YOR080W, strain dia2, hits give low values 0.988 | S. cerevisiae deletion strains, locus YOR083W, strain WHI5, hits give low values 0.995 | S. cerevisiae deletion strains, locus YOR106W, strain vam3, hits give low values 1.02 | S. cerevisiae deletion strains, locus YOR136W, strain idh2, hits give low values 0.986 | S. cerevisiae deletion strains, locus YOR144C, strain elg1, hits give low values 0.982 | S. cerevisiae deletion strains, locus YOR184W, strain ser1, hits give low values 1.01 | S. cerevisiae deletion strains, locus YOR231W, strain MKK1, hits give low values 0.942 | S. cerevisiae deletion strains, locus YOR265W, strain rbl2, hits give low values 0.992 | S. cerevisiae deletion strains, locus YOR270C, strain vph1, hits give low values 1.03 | S. cerevisiae deletion strains, locus YOR290C, strain snf2, hits give low values 0.995 | S. cerevisiae deletion strains, locus YOR316C, strain cot1, hits give low values 0.983 | S. cerevisiae deletion strains, locus YPL051W, strain arl3, hits give low values 0.983 | S. cerevisiae deletion strains, locus YPL055C, strain LGE1, hits give low values 0.974 | S. cerevisiae deletion strains, locus YPL078C, strain atp4, hits give low values 0.997 | S. cerevisiae deletion strains, locus YPL106C, strain sse1, hits give low values 0.971 | S. cerevisiae deletion strains, locus YPL240C, strain hsp82, hits give low values 1 | S. cerevisiae deletion strains, locus YPL241C, strain CIN2, hits give low values 1 | S. cerevisiae deletion strains, locus YPL256C, strain CLN2, hits give low values 0.927 | S. cerevisiae deletion strains, locus YPR119W, strain clb2, hits give low values 0.996 | S. cerevisiae deletion strains, locus YPR141C, strain kar3, hits give low values 0.975 | S. cerevisiae deletion strains, locus YPR163C, strain tif3, hits give low values 0.986 | S. cerevisiae deletion strains, locus YPR167C, strain met16, hits give low values 0.982 | S. cerevisiae deletion strains, strain wtn01, hits give low values 0.982 | S. cerevisiae strains, strain wild type, hits give low values 0.997
